Only some compounds are listed: those with a hit (about 2.9% of all), similar ones and a draw of the others.
D3 antag: D3 dopamine receptor (human) antagonism | max response, negative = inhibition, % | P35462 | 360,000 tested, 2.5% active | D3R cells, DiscoveRx beta-arrestin luminescence, antagonist mode; hits give low values | AID 652054; in the data active means max response below about -50%; inconclusive means no clear call, values can overlap the other calls; further: on the % scale 0 is the no-effect control and ±100 the full control effect
Target sequence (P35462 whole entry, looked up): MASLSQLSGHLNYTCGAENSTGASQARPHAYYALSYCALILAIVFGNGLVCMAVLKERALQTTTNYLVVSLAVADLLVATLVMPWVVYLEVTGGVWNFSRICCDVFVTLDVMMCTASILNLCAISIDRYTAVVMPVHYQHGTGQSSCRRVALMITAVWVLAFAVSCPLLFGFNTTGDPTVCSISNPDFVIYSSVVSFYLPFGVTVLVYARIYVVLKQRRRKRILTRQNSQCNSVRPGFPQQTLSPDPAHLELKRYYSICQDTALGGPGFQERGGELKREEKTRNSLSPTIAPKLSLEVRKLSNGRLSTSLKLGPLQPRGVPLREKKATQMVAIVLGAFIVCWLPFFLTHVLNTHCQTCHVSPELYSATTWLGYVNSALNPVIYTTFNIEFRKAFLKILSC
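Cells expressing the human receptor were seeded at 1500 cells/well, incubated overnight at 37 degrees C in 5% CO2, then exposed to library compounds with dopamine controls for 90 minutes at 37 degrees C before luminescent detection.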
D3 ag: D3 dopamine receptor (human) agonism | AID 652048 | P35462 | D3R DiscoveRx beta-arrestin cells, luminescence, 90 min | 410,000 tested, 0.58% active | max activation, %; in the data active means max activation above about 30%; further: 0% is about no effect
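Cells at 1500/well, incubated overnight, then treated with pinned compounds (dopamine as control) for 90 min at 37 degrees C. DiscoveRx reagent added for 30 - 60 minutes at room temperature; luminescence read.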
Rango complex inh: inhibitors of Rango-importin beta complex formation; 340,000 tested, 0.031% active; Rango CFP/YFP FRET sensor + importin beta, 45 min; Potency, µM (doses to about 92.2 µM), inactives show top-dose inhibition of complex formation; Q14974;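 further: potency means the concentration at half of the fitted maximal effect; 0% = DMSO wells and 100% = buffer wells lacking importin beta; nearly all actives have a fitted effect of over 15% in size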
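FRET biosensor (snurportin 1 IBB flanked by EYFP and cerulean), 50 nM, with compound 5 min, then 0.125 microM importin beta in PBS, 1 mM DTT, 0.02% Tween-20, 0.1% BSA. CFP/YFP ratio read after 45 min at room temperature; pre-read flags interference.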
Rango release inh: inhibition of RanGTP-driven Rango-importin beta dissociation. O95149+P62826. Biochemical FRET Rango-importin beta, RanGTP-induced dissociation. Potency, µM (top dose mostly 46.1 µM), inactives show at the highest dose activity change, negative = inhibition. 340,000 tested, 0.071% active; further: potency means the concentration at half of the fitted maximal effect; % of control where 0% means no effect; nearly all actives have a fitted effect of over 45% in size
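Compounds preincubate 5 min with complex of recombinant Rango and importin beta in PBS with 1 mM DTT. Ran (0.6 uM) loaded with 2 mM GTP plus 0.2 uM RCC1 starts dissociation; FRET is recorded 45 min later.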
TSG101-PTAP inh: blocks PTAP/TSG101 interaction to inhibit HIV-1 budding; Q99816; Fluorescence polarization, FITC-PTAP peptide / Tsg101 binding; Potency, µM (titrated, usually from 115 µM), for inactives: top-dose activity change, negative = inhibition, actives largely listed as inhibitors; 340,000 tested, under 10 active; active means well fitted inhibition curve with a large enough effect in the main read-out, with a control signal flat, not every such curve was filed as active; inconclusive means small, poorly fitted or top-dose-only effect, or effect the other way, or a change in a side signal; inactive means no such curve, though single readings can be large or run the other way; further: potency means the concentration at half of the fitted maximal effect; % of control where 0% means no effect
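Compounds were pin-transferred onto Tsg101 binding domain (10 uM final) in HEPES pH 7.5 buffer, then FITC-PTAP peptide was added at 50 nM final. After 20 min at RT, polarization reported peptide displacement across a qHTS concentration series.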
Mm-Cpn inhibitor: inhibitors of Methanococcus maripaludis chaperonin TRiC (MmCpn). purified Mm-Cpn ATPase, ADP Transcreener TR-FRET. Potency, µM (titrated, usually from 76.9 µM), without a hit: at the top dose activity, negative = inhibition, most hits filed as inhibitors. 330,000 tested, 0.031% active; active means well fitted inhibition curve with a large enough effect; inconclusive means small, poorly fitted or top-dose-only effect; further: potency means the concentration at half of the fitted maximal effect; on the % scale 0 is the no-effect control and ±100 the full control effect; nearly all actives have a fitted effect of over 80% in size
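Compound-treated chaperonin, 25 nM final, turns over 10 uM ATP at 37°C for 30 min following a 10 min preincubation; ADP generated competes with ADP-d2 for Eu-cryptate antibody, lowering FRET.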
The depositor's hits bear a star; ? = inconclusive; / = no result given. Unless noted, the call rests on the fitted dose curve.

SMILES	D3 antag	D3 ag	Rango complex inh	Rango release inh	TSG101-PTAP inh	Mm-Cpn inhibitor
COc1ccccc1CCC(=O)OCC(=O)c1c(N)n(CC(C)C)c(=O)n(C)c1=O	7	31*	-3%	-13%	-11%	0%
Cc1ccccc1N1CCN(CCN2C(=O)CC(=C3c4ccccc4-c4ccccc43)C2=O)CC1	-65*	-5	-1%	2%	-3%	/
CCO[C@@H]1OC(C(=O)NC2CC2)=C[C@H](c2c[nH]c3ccccc23)[C@H]1CCCO	-65*	4	0%	-21%	/	-1%
CC(C)c1ccc(C2NC(=O)NC3=C2CCc2ccccc23)cc1 (stereo not given)	12	2	-1%	5%	-6%	0%
CC(=O)N1CCc2cc(S(=O)(=O)N3c4ccccc4CC3C)ccc21 (stereo not given)	-51*	-9	4%	-20%	-5%	1%
COc1cccc(/C=N/n2c(N)nc3ccccc32)c1OC	38	30*	-2%	-6%	-19%	0%
Cc1ccc(CSc2ncc(Cl)c(C(=O)Oc3ccc(F)cc3)n2)cc1	/	-15	/	/	/	/
COc1cccc(OCc2nc3ccccc3n2C)c1	/	1	/	/	/	/
CCN1CCc2c(C#N)c(N3CCOCC3)nc(N3CCOCC3)c2C1	17	-2	-2%	1%	-6%	0%
CCCCCO	0	4	-5%	-13%	-1%	-3%
CC(=O)N=C1C=CC(=CN(O)C(C)(C)Cc2ccccc2)C=C1	-54*	2	2%	8%	-3%	0%
Cc1cccc(N2CCN(S(=O)(=O)c3ccc(Cl)nc3)CC2C)c1 (stereo not given)	7	0	-2%	4%	-1%	1%
CCN1C(=O)/C(=C/N(C(C)=O)c2ccccc2)N(c2ccccc2)C1=S	-81*	-5	0%	-3%	-4%	2%
O=C(NNC(=S)Nc1cccc(C(F)(F)F)c1)c1cccc(Cl)c1	6	44*	-6%	0%	0%	-2%
CCc1ccc2c(c1)c(N=NC1=NC(=O)CS1)c(O)n2CC	-88*	-23	8%	0%	-8%	-2%
O=C1N(Cc2ccccc2Cl)c2ccccc2C1(O)c1c[nH]c2ccccc12 (stereo not given)	/	1	/	/	/	/
COc1ccc(Oc2ccc(/C=C/C(=O)c3cccc(OC)c3)cc2[N+](=O)[O-])cc1	-56*	-21	6%	1%	0%	-3%
NC(=S)Nc1cccc2cc3ccccc3cc12	?	3	?	?	-9%	-4%
O=C(NC(c1ccc2c(c1)OCO2)c1ccccn1)C1CCN(CCOc2ccc(Cl)cc2Cl)CC1 (stereo not given)	-75*	-11	/	/	/	/
COCCN(C(=O)COC(=O)/C=C/c1ccc(OC)c(OC)c1)c1c(N)n(Cc2ccccc2)c(=O)[nH]c1=O	-69*	-3	3%	5%	-7%	-2%
Cc1nc(-[n+]2nc(-c3ccncc3)nn2-c2ccccc2)sc1C	-102*	-23	/	/	/	/
O=C1C=C(c2cccc3c2sc2ccccc23)C[C@@H](c2ccc(F)cc2)C1	-19	-9	-2%	-5%	-1%	0%
COc1ccc(C(=O)CSc2nnc(-c3ccco3)n2CC2CCCO2)cc1 (stereo not given)	-4	-2	5%	0%	-6%	-1%
CCOCCn1c(N2CCCN(C)CC2)nc2ccccc21	/	-12	/	/	/	/
O=C(CCN1CCCCC1)c1ccccc1	-21	-4	-3%	21%	-6%	1%
SMILES	D3 antag	D3 ag	Rango complex inh	Rango release inh	TSG101-PTAP inh	Mm-Cpn inhibitor
COc1ccc(C(=O)NC(=S)NNC(=O)Cc2cccs2)cc1	-67*	1	-2%	-7%	-9%	-2%
COc1ccc(CN(C)CC(=O)Nc2sc3c(c2C#N)CCC3)cc1OC	24	37*	-2%	-8%	-3%	-2%
CCC(C)(C)c1ccc(CC(C)CN2C[C@@H](C)O[C@@H](C)C2)cc1 (stereo not given in full)	/	-3	/	/	/	/
COc1cccc(CN2CCC(CO)(CC3CCCCO3)CC2)c1 (stereo not given)	-25	-30	1%	0%	-5%	-1%
Cc1ccc(S(=O)(=O)/N=C2\C=C(NS(=O)(=O)c3ccccc3)C(=O)c3ccccc32)cc1	-28	-6	0%	17%	-12%	/
CCCOc1cccc(C2c3c(oc4ccccc4c3=O)C(=O)N2c2nncs2)c1 (stereo not given)	/	56*	/	/	/	/
CC(C)(C)C1CC=C2C(C#N)=C(N)C(C#N)(C#N)C(c3cccs3)C2C1 (stereo not given)	/	/	/	/	/	-2%
Cc1ccc(S(=O)(=O)Nc2nc3ccccc3nc2Nc2cccc(S(=O)(=O)N3CCCC3)c2)cc1	46	32*	?	?	?	-8%
O=C1CSC(c2ccccc2F)N1CCN1CCCCC1 (stereo not given)	-86*	-6	6%	1%	-3%	0%
O=[N+]([O-])c1cccc(COc2ccc(CN3CCCC3)cc2)c1	?	-54	0%	0%	-14%	/
COc1ccc(S(=O)(=O)N(CCCN2CCOCC2)Cc2ccc(OC)c(OC)c2)cc1	-69*	-32	0%	-26%	-6%	0%
Cc1cccc([C@@H]2[C@@H]3C(=O)N(Cc4ccccc4)C(=O)[C@@H]3[C@]3(C)C(=O)N(c4cccc(Cl)c4)C(=O)N23)c1	-60*	-5	-1%	3%	1%	-1%
COCCn1c(C)nnc1SCC(=O)NNC(=O)c1ccc(Br)cc1	25	21	-2%	-7%	-3%	-1%
O=c1cc(CSc2ccc(Cl)cc2)nc(-c2ccccn2)[nH]1	-53*	-13	0%	-1%	0%	2%

Bioassay records from PubChem BioAssay.
